# Experimental data from ChEMBL document CHEMBL5606460, “ASAP - DENV-2 NS2B-NS3 protease fluorescence single point” (2024).
# Hit rate of the full screen: of about 2,000 compounds, about 110 (5.5%) showed an effect of 50% or more. The sample as a whole holds a higher share of strong results than the screen did.
# Target: Genome polyprotein (dengue virus type 2) (UniProt P29990)
# [1] = Thailand/16681/1984, Concentration 25.0 uM, Number of replicates 1.0
smiles,measurement,setting,value
Cc1cc(Cl)c2cccc(NC(=O)[C@@H]3CCCC[C@H]3N)c2n1,inhibition,"Thailand/16681/1984, Concentration 99.9 uM, Number of replicates 2.0, Standard deviation 1.2808103574664134 %",-9.95%
Cc1cc(CO)c2cccc(Cc3ccccc3NC(=O)[C@@H](N)CC(N)=O)c2n1,inhibition,"Thailand/16681/1984, Concentration 49.95 uM, Number of replicates 2.0, Standard deviation 0.9388389208439332 %",28.9%
same,inhibition,"Thailand/16681/1984, Concentration 99.9 uM, Number of replicates 2.0, Standard deviation 1.1783962129832455 %",59.7%
Cc1cc(CO)c2cccc(NC(=O)[C@@H](N)CCN)c2n1,inhibition,"Thailand/16681/1984, Concentration 49.95 uM, Number of replicates 2.0, Standard deviation 3.3658560886244877 %",-1.14%
same,inhibition,"Thailand/16681/1984, Concentration 99.9 uM, Number of replicates 2.0, Standard deviation 3.0766976877592507 %",-5.81%
Cc1cc(CO)c2cccc(Nc3cc(O)[nH]n3)c2n1,inhibition,"Thailand/16681/1984, Concentration 49.95 uM, Number of replicates 2.0, Standard deviation 1.1262325758678584 %",32.3%
same,inhibition,"Thailand/16681/1984, Concentration 99.9 uM, Number of replicates 2.0, Standard deviation 0.556697154318326 %",51.5%
Cc1cc(CO)c2cccc(CC(=O)Nc3cc(O)[nH]n3)c2n1,inhibition,"Thailand/16681/1984, Concentration 49.95 uM, Number of replicates 2.0, Standard deviation 0.30186854167697036 %",9.85%
same,inhibition,"Thailand/16681/1984, Concentration 99.9 uM, Number of replicates 2.0, Standard deviation 0.4943454438060974 %",27.1%
Cc1cc(CO)c2cccc(NC(=O)COc3cccc(CN)c3)c2n1,inhibition,"Thailand/16681/1984, Concentration 49.95 uM, Number of replicates 2.0, Standard deviation 1.546456211659181 %",9.18%
same,inhibition,"Thailand/16681/1984, Concentration 99.9 uM, Number of replicates 2.0, Standard deviation 0.8863913825569767 %",7.18%
Cc1cc(Cl)c2cccc(NC(=O)CCN)c2n1,inhibition,"Thailand/16681/1984, Concentration 49.95 uM, Number of replicates 2.0, Standard deviation 0.0008200090846279543 %",99.2%
same,inhibition,"Thailand/16681/1984, Concentration 99.9 uM, Number of replicates 2.0, Standard deviation 0.04112992935002318 %",98.9%
Cc1nc(Cl)c(NC(=O)C2CCN(c3ccc(C=O)cc3)CC2)c(Cl)n1,inhibition,[1],12.8%
CC(C)(CO)NC(=O)c1cc(Cl)cc(NC(=O)Cn2cnccc2=O)c1,inhibition,"Thailand/16681/1984, Concentration 49.5 uM, Number of replicates 2.0, Standard deviation 0.3718016272993385 %",-3.9%
same,inhibition,"Thailand/16681/1984, Concentration 99.01 uM, Number of replicates 2.0, Standard deviation 1.0416819516575477 %",-5.97%
same,inhibition,"Thailand/16681/1984, Concentration 198.0 uM, Number of replicates 2.0, Standard deviation 1.29652000519297 %",-5.4%
O=Cc1ccc(N2CCC(C(=O)N3CCN(C(=O)C(F)(F)F)CC3)CC2)cc1,inhibition,[1],8.59%
Cc1n[nH]c(CC(=O)N2CCC[C@H](n3cnc(C(N)=O)n3)C2)n1,inhibition,"Thailand/16681/1984, Concentration 49.5 uM, Number of replicates 2.0, Standard deviation 0.8615620840433298 %",-1.22%
same,inhibition,"Thailand/16681/1984, Concentration 99.01 uM, Number of replicates 2.0, Standard deviation 0.2938998370290156 %",-1.99%
same,inhibition,"Thailand/16681/1984, Concentration 198.0 uM, Number of replicates 2.0, Standard deviation 1.103757347430939 %",-0.94%
Cn1cc(NC(=O)c2ccccc2C(F)(F)F)c(-c2cnn(C)n2)n1,inhibition,"Thailand/16681/1984, Concentration 49.5 uM, Number of replicates 2.0, Standard deviation 0.32036291597833877 %",-2.97%
same,inhibition,"Thailand/16681/1984, Concentration 99.01 uM, Number of replicates 2.0, Standard deviation 1.175972600606475 %",-3.46%
same,inhibition,"Thailand/16681/1984, Concentration 198.0 uM, Number of replicates 2.0, Standard deviation 1.0582279614459547 %",-3.2%
O=Cc1ccc(N2CCC(C(=O)Nc3ccc4scnc4c3)CC2)cc1,inhibition,[1],13%
O[C@]1(C(F)(F)F)CC[C@H](CNCc2nnc3ccccn23)CC1,inhibition,"Thailand/16681/1984, Concentration 49.5 uM, Number of replicates 2.0, Standard deviation 2.244095461971029 %",4.51%
same,inhibition,"Thailand/16681/1984, Concentration 99.01 uM, Number of replicates 2.0, Standard deviation 1.4092400656614155 %",4.61%
same,inhibition,"Thailand/16681/1984, Concentration 198.0 uM, Number of replicates 2.0, Standard deviation 2.783814769891106 %",1.75%
CCc1nc([C@@H](C)NC(=O)c2ccc(O)c(NC(=O)c3ccncc3F)c2C)n[nH]1,inhibition,"Thailand/16681/1984, Concentration 49.5 uM, Number of replicates 2.0, Standard deviation 0.640305880758115 %",-3.94%
same,inhibition,"Thailand/16681/1984, Concentration 99.01 uM, Number of replicates 2.0, Standard deviation 0.7647439452243474 %",-3.61%
same,inhibition,"Thailand/16681/1984, Concentration 198.0 uM, Number of replicates 2.0, Standard deviation 1.5490355987880475 %",-3.27%
Cc1cn2nnc(C(=O)N[C@H]3CCCCn4c3n[nH]c4=O)c2c(=O)[nH]1,inhibition,"Thailand/16681/1984, Concentration 49.5 uM, Number of replicates 2.0, Standard deviation 0.2359641679366373 %",-0.501%
same,inhibition,"Thailand/16681/1984, Concentration 99.01 uM, Number of replicates 2.0, Standard deviation 0.10523355791430405 %",-0.563%
same,inhibition,"Thailand/16681/1984, Concentration 198.0 uM, Number of replicates 2.0, Standard deviation 0.06258385535382655 %",-1.4%
O=Cc1ccc(N2CCC(C(=O)Nc3nnc(C(F)(F)F)s3)CC2)cc1,inhibition,[1],12.7%
O=Cc1ccc(N2CCC(C(=O)N3CCNC(=O)C34CCCCC4)CC2)cc1,inhibition,[1],13.7%
CCCCN(Cc1ccc(F)cc1)C(=O)C1CCN(c2ccc(C=O)cc2)CC1,inhibition,[1],16.4%
COc1cc(C(=O)Nc2cnc3ccccc3c2)nc(N2CCNCC2)n1,inhibition,"Thailand/16681/1984, Concentration 49.5 uM, Number of replicates 2.0, Standard deviation 9.540542197549359 %",4.46%
same,inhibition,"Thailand/16681/1984, Concentration 99.01 uM, Number of replicates 2.0, Standard deviation 4.349736840709832 %",6.31%
same,inhibition,"Thailand/16681/1984, Concentration 198.0 uM, Number of replicates 2.0, Standard deviation 5.514135579540427 %",7.41%
O=Cc1ccc(N2CCC(C(=O)N3CCCN(c4ccc(C(F)(F)F)cn4)CC3)CC2)cc1,inhibition,[1],9.22%
Cc1cc(CO)c2cccc(Cc3cccc(NC(=O)c4cc(C(=O)O)[nH]n4)c3)c2n1,inhibition,"Thailand/16681/1984, Concentration 49.95 uM, Number of replicates 2.0, Standard deviation 0.024232414845035546 %",4.13%
same,inhibition,"Thailand/16681/1984, Concentration 99.9 uM, Number of replicates 2.0, Standard deviation 0.7422093740247248 %",7.91%
COCc1cc(-c2ccccc2C(=O)Nc2cnn(C)c2)ccn1,inhibition,"Thailand/16681/1984, Concentration 49.5 uM, Number of replicates 2.0, Standard deviation 1.4111132401966338 %",-5.45%
same,inhibition,"Thailand/16681/1984, Concentration 99.01 uM, Number of replicates 2.0, Standard deviation 1.6255328031848963 %",-5.34%
same,inhibition,"Thailand/16681/1984, Concentration 198.0 uM, Number of replicates 2.0, Standard deviation 0.730186058256325 %",-4.12%
O=Cc1ccc(N2CCC(C(=O)NCC(=O)Nc3ccc(F)c(F)c3)CC2)cc1,inhibition,[1],14.1%
